Among the data in the supplement of paper PMC6555819 are PBM binding z-score values, retold here.

Holding throughout (assay): PBM binding z-score (relative to random genomic background probes); higher = stronger binding; sequences stand for … in GC…GCGATTGACAGCGTAGAATGAAGG
Assay [1] has as its system FXR:RXRa (NR concentration 270 nM, RXRa partner concentration 90 nM). The method, boiled down: (§1)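 Custom Agilent 4×180K protein-binding microarrays carried double-stranded probes, each with a 34-nt variable region. These regions held direct-repeat seeds, single-nucleotide variants, half-site ablations and random human genomic background sequences. Ligand-free nuclear receptor dimers were incubated on the arrays for 1 h, antibodies against each partner (one per run) detected binding, and scanned fluorescence was regression-normalized. Binding z-scores take the random background probes as reference.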

Assay [2] deals with LXRa:RXRa (NR concentration 270 nM, RXRa partner concentration 90 nM). In outline: as §1
The subject of assay [3] is LXRa homodimer (NR concentration 270 nM). In outline: as §1
For assay [4], the system named is LXRb:RXRa (NR concentration 270 nM, RXRa partner concentration 90 nM). The method, boiled down:
as §1

The test system of assay [5] is LXRb homodimer (NR concentration 270 nM). The method, boiled down: as §1
Assay [6] has as its system PPARa:RXRa (NR concentration 270 nM, RXRa partner concentration 90 nM). In outline: as §1
Assay [7] relates to PPARg:RXRa (NR concentration 180 nM, RXRa partner concentration 90 nM). The method, boiled down:
as §1

In assay [8] the test system is PPARg:RXRa 270nM:90nM, anti-RXR (NR concentration 270 nM, RXRa partner concentration 90 nM). The method, boiled down:
as §1

Assay [9] concerns PPARg:RXRa 30nM:10nM, anti-RXR (NR concentration 30 nM, RXRa partner concentration 10 nM). The method, boiled down:
as §1

The test system of assay [10] is PPARg:RXRa 90nM:30nM, anti-RXR (NR concentration 90 nM, RXRa partner concentration 30 nM). In outline:
as §1

Assay [11] has as its system PPARg:RXRa DBDmut IVT, anti-RXR (DBD mutation: RXRa K156A/R161A, NR concentration 270 nM, RXRa partner concentration 90 nM). In outline:
as §1

Assay [12] has as its system PPARg:RXRa IVT, anti-PPARg (NR concentration 270 nM, RXRa partner concentration 90 nM). In outline: as §1
Assay [13] deals with PPARg DBDmut:RXRa IVT, anti-PPARg (DBD mutation: PPARg1 K132A/R137A, NR concentration 270 nM, RXRa partner concentration 90 nM). In outline: as §1
Assay [14] relates to PPARg DBDmut IVT, anti-PPARg (DBD mutation: PPARg1 K132A/R137A, NR concentration 270 nM). In outline: as §1
The subject of assay [15] is PPARg homodimer (NR concentration 180 nM). In outline: as §1
The test system of assay [16] is PXR:RXRa (NR concentration 270 nM, RXRa partner concentration 90 nM). The method, boiled down: as §1
Assay [17] has as its system PXR homodimer (NR concentration 270 nM). The method, boiled down:
as §1

For assay [18], the system named is RARa:RXR (NR concentration 270 nM, RXRa partner concentration 90 nM). The method, boiled down: as §1
The subject of assay [19] is RARa homodimer (NR concentration 270 nM). In outline: as §1
Assay [20] concerns RARb:RXRa (NR concentration 270 nM, RXRa partner concentration 90 nM). The method, boiled down:
as §1

Regarding CTAACTAGGTCAAAGGTCAAAGTCGAGCCAACCA, the PBM binding z-score stood at 8.53 in assay [1]; 7.32 in assay [2]; 5.19 in assay [3]; 7.21 in assay [4]; 2.96 in [5]; 7.74 in [6]. Besides, the PBM binding z-score was determined as 14 in assay [7]; 11.2 in assay [8]; 13.1 in assay [9]; 13.2 in [10]; 9.01 in [11]; 9.15 in assay [12]. The PBM binding z-score stood at 2.95 in [13]; 1.6 in assay [14]; 4.42 in [15]; 7.03 in assay [16]; 1.84 in assay [17]; 8.76 in assay [18]. Further, the PBM binding z-score worked out at 2.8 in assay [19] and 5.8 in assay [20].
Turning to CCTGCTAGGTCATGGTCAGCTACTCTACAGTATG, the PBM binding z-score in assay [1] is 3.3; in assay [2] it was 2.34; in assay [3], 0.256; in assay [4] it was 1.42; in assay [5], -0.441; in assay [6], 3.16. The PBM binding z-score in [7] was 2.56; in [8] it was 2.72; in assay [9], 0.637; in [10], 1.67; in assay [11] it was 4.23; in [12], 3.88. Further, the PBM binding z-score in assay [13] was 0.29; in assay [14], 0.349; in assay [15], 1.41; in assay [16], 0.866; in assay [17] it was -0.32; in assay [18] it was 2.09. In addition, the PBM binding z-score in assay [19] is -0.0662; in assay [20], 4.04.
For the sequence TCTTGAAGATCAGCAGGTTAAGAAAGCTGGCCAA, the PBM binding z-score in assay [1] was 0.211; in assay [2], 0.582; in [3] it was -0.541; in [4], 0.285; in assay [5], -0.955; in assay [6], 0.856. Moreover, the PBM binding z-score in [7] is -0.581; in [8] it was 1.44; in assay [9], 2.86; in [10] it was 2.07; in [11], 1.75; in [12] it was -0.514. Moreover, the PBM binding z-score in assay [13] is -1.09; in [14], -0.481; in [15] it was -0.436; in assay [16], 0.0848; in [17], -0.299; in assay [18] it was 0.104. Besides, the results for the PBM binding z-score in [19] and in assay [20] were -0.00981 and 0.0583, respectively.
On to TCAAGTAGGTTACCAATGGGGCATTCAGCTTTCT, for which the PBM binding z-score in [1] was 0.176; in [2], 1.6; in assay [3], -0.145; in assay [4] it was 1.17; in assay [5], -0.449; in [6] it was 2.16. Also, the PBM binding z-score in [7] worked out at 2.1; in [8], 2.92; in assay [9] it was 3.34; in assay [10], 3.02; in assay [11], 6.09; in assay [12], 5.24. Also, the PBM binding z-score was 0.706 in assay [13]; -0.182 in assay [14]; 0.999 in [15]; 0.326 in assay [16]; -0.278 in assay [17]; 0.518 in [18]. The PBM binding z-score in assay [19] was found to be 0.134; in assay [20], 1.27.
Regarding CGAACCAGGTCAAGGACAGTGAATCTCCGCACGC, the PBM binding z-score in [1] was 4.75; in [2], 2.98; in assay [3] it was 0.32; in [4], 2.36; in assay [5] it was -0.00984; in assay [6], 4.52. Further, the PBM binding z-score in [7] amounted to 4.96; in assay [8], 4.26; in assay [9] it was 1.28; in assay [10], 3.31; in assay [11], 4.75; in [12] it was 5.44. The PBM binding z-score was 0.626 in assay [13]; 1.5 in assay [14]; 2.06 in [15]; 2.01 in assay [16]; 0.853 in [17]; 3 in assay [18]. Moreover, the PBM binding z-score came to 0.303 in assay [19] and 4.04 in assay [20].
As for ATCGAAAGGCCGACGAGGTGAGTATACACCGTTT, the PBM binding z-score in assay [1] is 0.135; in [2], -0.127; in [3], -0.565; in assay [4] it was -0.439; in [5], -0.414; in [6] it was -0.0782. The PBM binding z-score in assay [7] was 0.686; in [8], -0.414; in [9], -0.0742; in assay [10] it was -0.119; in assay [11] it was -0.57; in assay [12], 0.479. Also, the PBM binding z-score in assay [13] was 0.035; in assay [14], 0.014; in [15] it was -0.108; in [16], -0.0744; in assay [17] it was -0.0811; in assay [18], 0.0866. In addition, the values for the PBM binding z-score in [19] and in assay [20] were -0.372 and 1.33, respectively.
With GCTTGTAGATCAAGGTTAAGTAAGACTAAGCTAA, the PBM binding z-score in assay [1] is 0.31; in assay [2], 0.866; in assay [3] it was -0.213; in assay [4], 0.847; in assay [5] it was -0.28; in [6] it was 1.8. The PBM binding z-score in assay [7] came to 1.15; in [8], 2.27; in [9] it was 0.377; in assay [10] it was 1.78; in assay [11], 1.5; in assay [12], 1.73. Besides, the PBM binding z-score was -0.282 in assay [13]; 0.512 in assay [14]; -0.0519 in assay [15]; 0.746 in assay [16]; -0.237 in assay [17]; 0.964 in [18]. Moreover, the PBM binding z-score in assay [19] was -0.148; in assay [20], 0.875.
